High-throughput results deposited in PubChem by National Center for Advancing Translational Sciences (NCATS).
In the library only some 0.95% were active in any assay of this set; here they are far more common.
Giardia FBPA inh: inhibitors of Giardia lamblia fructose-1,6-bisphosphate aldolase; purified Giardia FBPA; Potency, µM (top dose mostly 59.6 µM), for the others: at the top dose activity, negative = inhibition, usual class: inhibitors; 0.71% of 290,000 active; AID 2451; note: nearly all actives have a fitted effect of over 55% in size
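40 nM FBPA preincubated 10 min at RT with compound (up to 57.5 uM final), then substrate plus GAPDH/TPI/NAD/arsenate coupling and diaphorase/resazurin added. Fluorescence read after 20 min at RT, 525/598 nm.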
TbPYK inhibitor: inhibitors of Trypanosoma brucei pyruvate kinase; AID 624173; TbPYK enzyme, Kinase-Glo Plus ATP luminescence, 45 min; 0.12% of 410,000 active; Potency, µM (titrated, usually from 76.8 µM), for inactives: top-dose activity, negative = inhibition, usual class: inhibitors; note: nearly all actives have a fitted effect of over 50% in size
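Readout: single end-point luminescence (Kinase-Glo Plus, 10 min). Reaction conditions were TbPYK/substrate plus 130 uM ADP, 45 min at RT, pH 7.2 TEA buffer. No-enzyme wells served as controls, and data were normalized before concentration-response fitting.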
LmPK inh: inhibitors of Leishmania mexicana pyruvate kinase. Potency, µM (titrated, usually from 57.5 µM), for the others: top-dose activity change, negative = inhibition, actives largely listed as inhibitors. Q27686. purified LmPK, Kinase-Glo ATP luminescence, 1 h. 0.37% of 290,000 active
Target sequence (Q27686 whole entry, looked up): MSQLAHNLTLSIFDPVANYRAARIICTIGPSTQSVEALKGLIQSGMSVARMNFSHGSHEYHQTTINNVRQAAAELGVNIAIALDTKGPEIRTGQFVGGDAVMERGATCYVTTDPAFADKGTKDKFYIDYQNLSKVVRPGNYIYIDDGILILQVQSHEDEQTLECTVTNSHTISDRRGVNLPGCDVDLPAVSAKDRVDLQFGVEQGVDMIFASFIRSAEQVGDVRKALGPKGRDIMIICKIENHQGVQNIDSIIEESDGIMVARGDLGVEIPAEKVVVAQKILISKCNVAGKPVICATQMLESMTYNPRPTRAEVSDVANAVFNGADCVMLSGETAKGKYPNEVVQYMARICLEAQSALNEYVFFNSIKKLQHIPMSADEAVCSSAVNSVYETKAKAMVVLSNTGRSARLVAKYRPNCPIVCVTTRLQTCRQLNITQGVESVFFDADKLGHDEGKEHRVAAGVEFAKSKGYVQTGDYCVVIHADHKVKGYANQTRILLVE
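Kinase-Glo luminescence read after 1 h RT reaction of 0.1 nM LmPK with 0.5 mM PEP and 0.1 mM ADP. Activity scaled between uninhibited and enzyme-free controls.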
RE007 growth inh: less growth of the S. pombe RE007 Vpr strain; S. pombe RE007 Vpr strain, BacTiter-Glo ATP luminescence, 24 h; Potency, µM (top dose mostly 92.2 µM), without a hit: at the top dose activity change, negative = less growth, hits mostly inhibitors; 0.21% of 360,000 active; AID 651644; active = well fitted falling curve with a large enough effect; inconclusive = small, poorly fitted or top-dose-only effect; inactive = no such curve, though single readings can be large or run the other way; note: nearly all actives have a fitted effect of over 50% in size
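Fission yeast RE007 carrying one integrated HIV-1 vpr copy, seeded at OD 0.01 in PMG+AL medium with 23 nL pinned compound. Grown 24 h at 30 degrees; viability read by BacTiter-Glo luminescence after 5 min.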
An asterisk follows results filed as active; [ ] = remark or other dose. Unless noted, calls come from the whole dose curve; as a rule, active = well fitted curve in the direction sought with a large enough effect; inconclusive = small, poorly fitted or top-dose-only effect, or another doubt; inactive = no such curve, though single readings can be large; an effect the other way counts as inactive or inconclusive. % is set by controls: 0 for no effect and ±100 for the full control effect; potency is the fitted concentration of half-maximal effect.

How did CCOc1ccc(N2C(=O)CC(SCCN)C2=O)cc1 (stereo unspecified) do in these assays?
Giardia FBPA inh: -23.7%; TbPYK inhibitor: 0.0%; LmPK inh: -28.2%; RE007 growth inh: 20µM*

How did CCc1cc(-c2n[nH]c(=S)n2Cc2ccccc2)cs1 do in these assays?
Giardia FBPA inh: 9.2%; TbPYK inhibitor: inconclusive; LmPK inh: 10µM*; RE007 growth inh: -23.6%

How did Cc1cc(C(=O)O)ccc1N/C=C1\CCCC(C)C1=O (stereo unspecified) do in these assays?
Giardia FBPA inh: -6.1%; TbPYK inhibitor: -6.6%; LmPK inh: 0.4%; RE007 growth inh: -8.0%

What do the screens show for `COC(=O)C/C=C\[C@@H](C)[C@@H]1C=C[C@H](OC(C)=O)[C@H](COC(C)=O)O1`?
Giardia FBPA inh: 1.0%[12.9 µM]

Results for c1ccc(-c2noc(-c3ccc4c(c3)OCO4)n2)nc1 ?
Giardia FBPA inh: 0.5%; TbPYK inhibitor: 11.2µM*; LmPK inh: 3.16µM*; RE007 growth inh: inconclusive

What do the screens show for `COC1C(O)COC1/C=C/c1ccccc1` (stereo unspecified)?
Giardia FBPA inh: 0.3%[12.9 µM]

What do the screens show for `Cc1cc(C)cc(N2C(=O)c3nccnc3C2=O)c1`?
Giardia FBPA inh: 0.0%; TbPYK inhibitor: -15.4%; LmPK inh: -1.1%; RE007 growth inh: 1.6%

How did O=C1C=CC(=O)c2c(O)c(Cl)c(Cl)c(O)c21 do in these assays?
Giardia FBPA inh: 12.6µM*

Results for CCSC1(SCC)N=C(N)C2(C#N)C(c3ccc(OC)c(OC)c3OC)C12C#N (stereo unspecified) ?
Giardia FBPA inh: -21.8%; TbPYK inhibitor: -10.7%; LmPK inh: 4.2%; RE007 growth inh: 5.62µM*

What do the screens show for `COC(=O)C(N)CCCN=C(N)N[N+](=O)[O-]` (stereo unspecified)?
Giardia FBPA inh: -2.3%

What do the screens show for `COC(=O)[C@@]1(Cc2ccccc2)[C@H]2c3cc(C(=O)N4CCCC4)n(CC4CC4)c3C[C@H]2CN1C(=O)c1ccccc1`?
Giardia FBPA inh: 0.1%

What do the screens show for `COc1cccc(O)c1O`?
Giardia FBPA inh: 17.7µM*

Results for Cc1ccccc1-n1c(-c2ccoc2C)n[nH]c1=S ?
Giardia FBPA inh: -18.6%; TbPYK inhibitor: inconclusive; LmPK inh: 28.2µM*; RE007 growth inh: -1.0%

What do the screens show for `COC(=O)C/C=C\[C@@H](C)[C@@H](/C=N\O[C@@H](C)CN1CCCc2nc(C)c(C)cc21)NS(=O)(=O)c1ccc(C)cc1`?
Giardia FBPA inh: -2.3%[12.9 µM]

Results for CCN1CCOC(CC(=O)Nc2ccc([N+](=O)[O-])cc2)C1=O (stereo unspecified) ?
Giardia FBPA inh: -1.5%; TbPYK inhibitor: 1.0%; LmPK inh: -2.8%; RE007 growth inh: 44.7µM*

Results for Cc1c(Cl)cc(-n2cnnn2)cc1[N+](=O)[O-] ?
Giardia FBPA inh: 5.7%; TbPYK inhibitor: -3.0%; LmPK inh: -3.1%; RE007 growth inh: 7.2%

How did CCOc1cc(CNc2ccc(N(C)C)cc2)cc(Br)c1OCC(=O)NC(C)(C)C do in these assays?
Giardia FBPA inh: 5µM*; TbPYK inhibitor: -11.7%; LmPK inh: 1.4%; RE007 growth inh: inconclusive

How did O=C1C=CC(=O)N1c1ccc(O)cc1 do in these assays?
Giardia FBPA inh: -26.6%; TbPYK inhibitor: inconclusive; LmPK inh: 9.0%; RE007 growth inh: 6.31µM*

What do the screens show for `CCCNC(=O)CCc1nnc2ccc(N3CCN(c4cccc(OC)c4)CC3)nn12`?
TbPYK inhibitor: -1.7%

What do the screens show for `CC(=O)C1=C(C)NC(SCC(=O)c2ccc(F)cc2)=C(C#N)C1CC(C)C` (stereo unspecified)?
Giardia FBPA inh: -17.6%; TbPYK inhibitor: 14.1µM*; LmPK inh: 22.9%; RE007 growth inh: -15.4%

What do the screens show for `Cc1ccc2oc(=O)n(CCCOc3ccc(Cl)cc3)c2c1`?
TbPYK inhibitor: -3.4%

How did O=[N+]([O-])c1cccc(-c2nc(-c3ccccn3)no2)c1 do in these assays?
Giardia FBPA inh: 3.5%; TbPYK inhibitor: -4.8%; LmPK inh: inconclusive; RE007 growth inh: -25.4%

Results for c1ccc2[nH]c(-c3ccc4c(c3)OCO4)nc2c1 ?
TbPYK inhibitor: inconclusive; RE007 growth inh: 39.8µM*

How did COc1ccccc1N(C(=O)CCl)c1cn(C(C)=O)c2ccccc12 do in these assays?
Giardia FBPA inh: 0.6%; TbPYK inhibitor: 2.1%; LmPK inh: -0.7%; RE007 growth inh: -0.3%

How did N#Cc1ccc2sn(-c3ccccc3)c(=O)c2c1 do in these assays?
TbPYK inhibitor: 3.98µM*; RE007 growth inh: 7.94µM*

How did COC(=O)C(N)Cc1ccc(O)cc1 (stereo unspecified) do in these assays?
Giardia FBPA inh: -6.9%; TbPYK inhibitor: -0.2%; LmPK inh: -4.0%; RE007 growth inh: 15.1%

How did C=CCn1c(SCC(=O)c2ccc(O)c(O)c2)nnc1-c1cccc(Cl)c1 do in these assays?
TbPYK inhibitor: -23.0%; RE007 growth inh: 1.4%

What do the screens show for `CCn1nc(/C=C/c2ccccc2)nc2c(=O)n(C)c(=O)nc1-2`?
Giardia FBPA inh: 0.9%; TbPYK inhibitor: -9.8%; LmPK inh: 5.3%; RE007 growth inh: 28.2µM*

What do the screens show for `COc1cccc2c1Oc1ncccc1N(C(=O)CCC(=O)NCc1ccc(N(C)C)cc1)C2`?
TbPYK inhibitor: -12.9%

Results for C[C@@H]1/C=C\CC(=O)OC[C@H](C)C(=O)N2CCC[C@@H]2C(=O)OC1 ?
Giardia FBPA inh: 2.9%[12.9 µM]

How did COC(=O)c1ccc2nc(-c3ccc4c(c3)OCO4)cn2c1 do in these assays?
Giardia FBPA inh: -0.7%; TbPYK inhibitor: -11.9%; LmPK inh: inconclusive; RE007 growth inh: -15.9%

Results for Cc1c([N+](=O)[O-])cc(N2C(=O)C=CC2=O)cc1[N+](=O)[O-] ?
TbPYK inhibitor: 25.1µM*; RE007 growth inh: -15.7%

Results for CCCCn1c(-c2cc(Cl)ccc2OC)n[nH]c1=S ?
Giardia FBPA inh: 8.8%; TbPYK inhibitor: inconclusive; LmPK inh: 12.6µM*; RE007 growth inh: 4.6%

How did COc1ccc(NC(=O)C(=S)N2CCCC2)cc1 do in these assays?
Giardia FBPA inh: 2.2%; TbPYK inhibitor: 0.5%; LmPK inh: -0.4%; RE007 growth inh: 15.8µM*

What do the screens show for `CC[C@H](C)[C@H](NC(=O)[C@H](CO)NC(=O)[C@H](CC(N)=O)NC(=O)[C@H](CC(C)C)NC(=O)[C@H](Cc1ccc(O)cc1)NC(=O)[C@H](CCCCN)NC(=O)[C@H](CCCCN)NC(=O)[C@@H](NC(=O)[C@H](C)NC(=O)[C@H](CCSC)NC(=O)[C@H](CCC(N)=O)NC(=O)[C@H](CCCCN)NC(=O)[C@H](CCCNC(=N)N)NC(=O)[C@H](CC(C)C)NC(=O)[C@H](CCCNC(=N)N)NC(=O)[C@@H](NC(=O)[C@H](Cc1ccc(O)cc1)NC(=O)[C@H](CC(N)=O)NC(=O)[C@H](CC(=O)O)NC(=O)[C@@H](NC(=O)[C@H](Cc1ccccc1)NC(=O)[C@@H](NC(=O)[C@H](C)NC(=O)[C@H](CC(=O)O)NC(=O)[C@H](CO)NC(=O)[C@@H](N)Cc1c[nH]cn1)C(C)C)[C@@H](C)O)[C@@H](C)O)C(C)C)C(=O)N[C@@H](CC(C)C)C(=O)N[C@@H](CC(N)=O)C(=O)O`?
TbPYK inhibitor: 13.3%

What do the screens show for `CCC(C)NCCOCCOc1ccc(C)cc1OC` (stereo unspecified)?
Giardia FBPA inh: -25.0%; TbPYK inhibitor: 20.8%; LmPK inh: -2.9%

How did Oc1ccc(/C=N/N2CCCCC2)c(O)c1O do in these assays?
Giardia FBPA inh: 2.82µM*; TbPYK inhibitor: inconclusive; LmPK inh: -11.1%; RE007 growth inh: 2.9%
